VDR inh: blocks the human vitamin D receptor; AID 504847; 400,000 tested, 0.93% active; VDR-SRC2-3 peptide fluorescence polarization, 2 h; Potency, µM, most hits filed as inhibitors; P11473
Target sequence (P11473 whole entry, looked up): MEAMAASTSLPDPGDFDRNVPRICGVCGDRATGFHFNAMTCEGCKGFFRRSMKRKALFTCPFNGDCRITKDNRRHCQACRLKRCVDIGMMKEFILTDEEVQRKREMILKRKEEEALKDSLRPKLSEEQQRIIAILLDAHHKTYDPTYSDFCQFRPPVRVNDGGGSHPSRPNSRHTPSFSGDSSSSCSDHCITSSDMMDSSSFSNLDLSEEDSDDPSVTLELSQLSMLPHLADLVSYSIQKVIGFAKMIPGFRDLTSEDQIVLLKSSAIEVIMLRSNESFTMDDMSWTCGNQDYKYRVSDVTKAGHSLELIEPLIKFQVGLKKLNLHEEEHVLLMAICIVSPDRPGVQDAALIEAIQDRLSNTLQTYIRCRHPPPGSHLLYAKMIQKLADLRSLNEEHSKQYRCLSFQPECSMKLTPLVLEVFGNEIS
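Inhibition of the VDR/SRC2-3 peptide interaction is quantified by fluorescence polarization. Compounds (23 nl, pintool) incubate with the reagents for 2 hours at ambient room temperature.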
Tau fibril FP: blocks human tau fibril formation measured by polarization; P10636; K18 P301L tau heparin fibrillization, Alexa594 FP, 6 h; Potency, µM (top dose mostly 57.7 µM), most hits filed as inhibitors; 280,000 tested, 0.39% active; AID 1468; further: nearly all actives have a fitted effect of over 55% in size
Target sequence (P10636 561-689 P618L limits assumed): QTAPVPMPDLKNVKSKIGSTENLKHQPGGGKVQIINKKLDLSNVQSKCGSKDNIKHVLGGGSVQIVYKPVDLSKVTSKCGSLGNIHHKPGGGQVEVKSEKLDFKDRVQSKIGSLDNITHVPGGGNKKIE
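Human tau K18 […] P301L fragment, 15 uM unlabeled plus 0.24 uM Alexa 594-labeled tau (final), with compound and 20 uM heparin in 100 mM sodium acetate pH 7; 6 hr at 37 C, then Alexa 594 FP read.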
Tau ThT inhib: inhibitors of human tau fibril formation, thioflavin T binding; Potency, µM (titrated, usually from 57.4 µM), usual class: inhibitors; recombinant tau K18 P301L, heparin-induced fibrillization, ThT fluorescence; 270,000 tested, 2.1% active; P10636; further: nearly all actives have a fitted effect of over 55% in size
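Recombinant human tau K18 fragment […] carrying P301L, 15 uM unlabeled plus 0.24 uM Alexa 594-labeled, was fibrillized with 20 uM heparin in 100 mM sodium acetate pH 7 for 6 hr at 37 C; 30 uM ThT fluorescence read after 1 hr.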
PLK1 PBD block: inhibitors of human PLK1 polo-box domain binding | P53350 | Plk1 PBD binding of FITC phosphopeptide, fluorescence polarization | 360,000 tested, 2.8% active | Potency, µM, actives largely listed as inhibitors; further: series mostly up to about 57 µM; nearly all actives have a fitted effect of over 65% in size
Tau fluor cs: counter-screen for tau fibril formation inhibitors; tau K18 P301L (four-repeat tau fragment) Alexa594 fluorescence, heparin fibrillization; Potency, µM (series often up to 57.7 µM); 280,000 tested, 0.93% active; further: nearly all actives have a fitted effect of over 55% in size
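Human K18 P301L tau (15 uM unlabeled plus 0.24 uM Alexa 594-labeled, final) in 100 mM sodium acetate pH 7 was mixed with compound and 20 uM heparin and incubated 6 hr at 37 C.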
Sfp PPTase inh: inhibitors of Bacillus subtilis Sfp phosphopantetheinyl transferase. AID 1490. Q9F4F7. 310,000 tested, 3.5% active. Biochemical Sfp PPTase activity, qHTS. Potency, µM, most hits filed as inhibitors;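 further: the enzyme is Sfp with the accession as filed and its product quenches rhodamine fluorescence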
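Step 1, compound plus 15 nM Sfp-PPTase, 15 min, room temperature. Step 2, add rhodamine-CoA (5 uM) and BHQ-2-YbbR (12.5 uM). Step 3, read 525/598 nm fluorescence at 0 and 30 min.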
Hits are given with their value; n = inactive; u = inconclusive; x = not tested or not shown; [ ] = remark or other dose. Most compounds without a hit are left out; they make up all but 6% or so of the library. The call rests on the fitted dose curve; in most records, active means well fitted curve in the direction sought with a large enough effect; inconclusive means small, poorly fitted or top-dose-only effect, or another doubt; inactive means no such curve, though single readings can be large; an effect the other way counts as inactive or inconclusive.

SMILES	VDR inh	Tau fibril FP	Tau ThT inhib	PLK1 PBD block	Tau fluor cs	Sfp PPTase inh
Cn1c(SCC(=O)c2ccc(-c3ccccc3)cc2)nnc1-c1ccco1	n	n	u	n	n	n
O=c1[nH]c2ccc(NCc3ccc(-c4ccccc4)o3)cc2[nH]1	n	u	u	x	u	x
COc1cc(NC(=O)C(Cc2ccccc2)NS(=O)(=O)c2cccc3nsnc23)cc(OC)c1 (stereo not given)	n	n	n	x	u	x
COC(=O)c1scc(-c2ccc(C)cc2)c1S(=O)(=O)N1CCN(c2ccccc2F)CC1	n	n	n	x	n	x
CCOc1cccc(-c2c(C(=O)N/N=C/c3ccoc3)nnn2-c2nonc2N)c1	u	x	x	29.9µM	x	n
COc1ccc2c(c1OC)C(Cc1ccccc1)N1CCc3cc4c(cc3C1C2)OCO4 (stereo not given)	u	u	15.8µM	x	u	56.2µM
CCOC(=O)C1=C(c2ccccc2)NC(SC)=C(C#N)C1c1ccco1 (stereo not given)	n	n	n	n	n	n
O=[N+]([O-])c1cc(C(F)(F)F)ccc1Sc1ccc2ccccc2n1	n	n	n	30µM	u	u
O=C(NCc1ccco1)c1ccc(Oc2ccccc2)cc1	n	n	n	n	n	79µM
N#C/C(=C1/C(=O)Nc2ccc(Br)cc21)c1ccccn1	n	u	28µM	n	n	n
O=C(NCc1ccccc1)C12CN(Cc3ccccc3)CC1C(c1cccc([N+](=O)[O-])c1)=NO2 (stereo not given)	n	n	n	n	n	n
CCc1ccc(C(=O)c2cn(CC(=O)NCc3ccc(C)cc3)c3nc(C)ccc3c2=O)cc1	n	n	n	x	n	x
COC(=O)c1ccc(-c2nc3cc(N)ccc3o2)cc1	n	n	5.01µM	n	n	n
COc1ccc(N2CCN(C(CNC(=O)c3c(F)cccc3F)c3ccc4c(c3)OCO4)CC2)cc1 (stereo not given)	n	n	u	x	u	x
CN(C)/C=N/C(=S)Nc1ccccc1Cl	n	n	n	n	n	50µM
Cc1ccc(/C=N/n2cnc3sc(C)c(C)c3c2=O)o1	u	n	n	21.2µM	n	n
C[C@H](NC(=O)N1CCn2c1nc1ccccc12)C(=O)N1CCCCC1	u	x	x	8.44µM	x	n
O=C(Nc1nnc([C@@H]2C[C@H](O)[C@@H](CO)O2)s1)c1ccc(Oc2ccccc2)cc1	x	x	x	n	x	x
CO[C@@H]1[C@@H]2OP(=O)(O)OC[C@H]2O[C@H]1n1c(Sc2ccc(Cl)cc2)nc2c(N)ncnc21	n	n	n	x	n	n
O=C(N=Nc1c(O)n(Cc2ccccc2)c2ccccc12)c1cc2ccccc2cc1O	n	u	13µM	n	n	u
CCOC(=O)CSc1nc2c(c(=O)[nH]c(=O)n2C)n1C/C=C(/C)Cl	u	n	n	u	n	50.1µM
Cc1cc(C)n(-c2nc(Nc3ccccc3)nc(-n3nc(C)cc3C)n2)n1	n	n	n	n	n	n
CC(C)(C)c1nnc2sc(SCC(=O)N3CCc4ccccc43)nn2c1=O	n	n	n	27µM	n	n
COc1cccc(/C=C/C(=O)c2c(O)cc(C)oc2=O)c1O	u	n	u	n	n	n
CCOC(=O)c1sc(NC(=O)c2cc(-c3ccccc3)nc3ccccc23)c(C#N)c1C	n	n	u	3µM	u	40µM
SMILES	VDR inh	Tau fibril FP	Tau ThT inhib	PLK1 PBD block	Tau fluor cs	Sfp PPTase inh
Cc1c(Cl)cccc1NC(=O)CSc1nc(=O)n(CCCN2CCOCC2)c2c1CCCC2	x	x	x	n	x	x
O=C(NC(=S)Nc1ccc(S(=O)(=O)Nc2nccs2)cc1)c1ccccc1F	u	n	n	15µM	n	n
COc1ccc(OCC(=O)N2CCCC(Nc3ccc(C)c(C)c3)C2)cc1 (stereo not given)	x	x	x	n	x	x
COc1ccc(NC(=O)CSc2nc(-c3ccco3)nc3cc(=O)[nH]n23)cc1	n	n	u	x	n	x
Cc1ccccc1-c1noc(-c2ccc(N3CCC(C)CC3)c([N+](=O)[O-])c2)n1	n	n	n	x	n	x
C=CCn1c(O)c(N=NC(=S)Nc2ccccc2C)c2cc(S(=O)(=O)N3CCOCC3)ccc21	n	n	n	n	u	n
COc1ccccc1CNc1ncnc2ccc(-c3ccc(N(C)C)cc3)cc12	u	u	11.2µM	x	10µM[quencher]	u
CCOC(=O)N1C(=O)NC(=O)C1c1ccc(OC)cc1 (stereo not given)	n	x	x	n	x	x
CCOC(=O)c1c(NC(=O)C(C)Sc2cn(CCNC(=O)c3ccccc3OC)c3ccccc23)sc2c1CCC2 (stereo not given)	n	n	u	x	n	x
N#C/C(=C\c1ccccc1[N+](=O)[O-])C(=O)NC1CCCCC1	u	n	u	n	n	89µM
Nc1nc(-c2ccccc2Cl)cs1	u	x	x	18.9µM	x	x
C=C(CC[C@@H](C)[C@H]1CCC2[C@]1(C)CC[C@]13C[C@@]14CCC(OC(=O)/C=C/c1ccc(O)c(OC)c1)C(C)(C)[C@@H]4CC[C@@]23C)C(C)C (stereo not given in full)	n	x	x	x	x	n
C/C(=N\NC(=O)c1ccc(Br)o1)c1cc2c(cc1NC(=O)CCC(=O)O)OCO2	n	x	x	n	x	44.7µM
Cn1c(=O)oc2cc(S(=O)(=O)Nc3ccccc3)ccc21	n	n	n	21.2µM	n	n
O=C(c1ccc(Cl)cc1Cl)n1nnc2ccccc21	3.5µM	x	x	x	x	n
Cc1nc2sccn2c(=O)c1S(=O)(=O)Nc1cc(C(F)(F)F)ccc1Cl	n	n	n	x	n	x
CNS(=O)(=O)c1ccc(NC(=S)Nc2ccc3c(c2)OCO3)cc1	n	n	n	19µM	n	45µM
Cc1cccc(-n2c(C)cc(C(=S)N3CCOCC3)c2C)c1C	u	n[2.34 µM]	n	u	n	n
CSCC[C@H](NC(=O)[C@H](CC(C)C)NC(=O)CNC(=O)[C@H](Cc1ccccc1)N(C)C(=O)[C@H](Cc1ccccc1)NC(=O)[C@H](CC(=O)O)NC(=O)[C@@H](N)CC(=O)O)C(N)=O	n	x	x	x	x	n
Nn1c(SCc2cn3cc(Cl)ccc3n2)nnc1-c1ccncc1	u	n	u	11µM	n	n
COc1cc(/C=C/C2=NNC(=O)CC2)cc(OC)c1OC	n	x	x	n	x	n
Cc1ccc(C(=O)CSc2nc3cccnc3n2C)cc1	n	n	n	n	n	n
COc1ccc(CCNC(=O)c2cnc3sc(N4CCOCC4)nn3c2=O)cc1	n	n	u	x	n	x
Cc1ccc(Nc2c(-c3ccc(C)s3)nc3cccc(C)n23)cc1	n	x	x	x	x	x
Cc1ccc(NC(=S)/C(C#N)=C2/Nc3ccccc3S2)cc1	x	x	x	27µM	x	x
Cn1c(O)c(N=NC(=O)C2COc3ccccc3O2)c2ccccc21 (stereo not given)	n	n	u	27µM	n	n
Fc1ccc(CNCCC(Cc2ccccc2)c2ccco2)cc1 (stereo not given)	n	n	n	n	n	n
CCCCCCn1c(SCCN2CCOCC2)nc2c1c(=O)[nH]c(=O)n2C	n	n	n	n	n	n

Screens from PubChem.
